According to PubChem BioAssay (NCI):
Compounds without any hit were thinned out: in the full panel of roughly 79,000, 15% have a hit. Calls of active or inactive are those of the source. No stated cut-off is given here; in the data, active means growth inhibition above about 70%; inactive means the rest.

What was measured:
[1] = NCI Yeast Anticancer Drug Screen. Data for the rad50 strain (AID 155);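 further: 0% = growth of vehicle-only cultures of the same strain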; conditions: S. cerevisiae rad50 strain growth inhibition; at 50.0 µM; stronger effect = higher value
Outline: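 Compounds were tested on a yeast strain with an engineered DNA damage repair alteration; the reported value is growth inhibition normalised to vehicle treatment.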

[2] = NCI Yeast Anticancer Drug Screen. Data for the mec2-1 strain (AID 157); conditions: S. cerevisiae mec2-1 strain, at 50.0 µM, stronger effect = higher value
Outline: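 Vehicle-treated cultures served as reference for growth inhibition of compound-exposed mec2-1 yeast.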

[3] = NCI Yeast Anticancer Drug Screen. Data for the sgs1 mgt1 strain (AID 161);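 further: 0% = growth of cultures given vehicle only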; conditions: S. cerevisiae sgs1 mgt1 strain, at 50.0 µM, stronger effect = higher value
Outline: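 Test agents were incubated with a DNA-repair-mutant yeast strain. Growth was then read and compared against vehicle-treated controls.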

[4] = NCI Yeast Anticancer Drug Screen. Data for the cln2 rad14 strain (AID 165);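 further: 0% = growth equal to vehicle treated cultures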; conditions: S. cerevisiae cln2 rad14 strain, at 50.0 µM, stronger effect = higher value
Outline: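 Each compound was tested on cln2 rad14 yeast. Inhibition of growth was calculated against vehicle-exposed controls.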

[5] = NCI Yeast Anticancer Drug Screen. Data for the bub3 strain (AID 167); conditions: S. cerevisiae bub3 mutant strain, at 50.0 µM, stronger effect = higher value
Outline: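 Growth of a checkpoint-deficient yeast mutant is measured after compound exposure. Values represent inhibition relative to vehicle.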

[6] = NCI Yeast Anticancer Drug Screen. Data for the mlh1 rad18 strain (AID 175); conditions: S. cerevisiae mlh1 rad18 strain growth inhibition; at 50.0 µM; stronger effect = higher value
Outline: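 Vehicle-treated cultures served as the reference for growth inhibition in a yeast strain carrying DNA damage repair alterations exposed to each compound.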

Measured: growth inhibition

CC(=O)OC[C@@H](OC(C)=O)[C@@H](OC(C)=O)[C@H]1OC[C@@H]2C[C@H]([C@H]1OC(C)=O)N(Cc1ccccc1)O2
inactive: [1] -18.9% | [2] -13.8% | [3] -7.75% | [4] 4.25% | [5] -9.8% | [6] -0.3%

CCCC(C)(CCC)OC(=O)Nc1cccc2ccccc12
inactive: [1] -3% | [2] -4.2% | [3] -4.4% | [4] -10.7% | [5] 6.95% | [6] 15.2%

Cc1ccc(C)c(NCc2ccccc2)c1
inactive: [1] 41.6% | [2] 20.1% | [3] 8.85% | [4] -16.9% | [5] 36.9% | [6] 24.3%

O=C(NC1CCCCC1)Oc1ccc(Cl)cc1Cl
inactive: [1] 4.8% | [2] 23.9% | [3] 28.2% | [4] -8.45% | [5] 35.6% | [6] 31.9%

O=C(O)C(Cc1ccc2c(c1)CCC2)(Cc1ccc2c(c1)CCC2)C(=O)O
inactive: [1] 26.9% | [2] 13.3% | [3] -4% | [4] 33.3% | [5] 22.8% | [6] 12.1%

Clc1ccc(Nc2ncco2)cc1Cl
inactive: [1] 16.7% | [2] -15.2% | [3] 30.6% | [4] -0.8% | [5] 1.1% | [6] 16.8%

COc1ccc(C2OCC(COC(C)=O)O2)cc1OC (stereo not given)
inactive: [1] -11% | [2] 6.4% | [3] 1.2% | [4] -17.9% | [5] 26.5% | [6] 10.4%

OCC(O)COc1ccccc1F (stereo not given)
inactive: [1] 11.5% | [2] -6.35% | [3] -11.2% | [4] -13.2% | [5] -7.5% | [6] 10.8%

CCOC(=O)C(NC(C)=O)(C(=O)OCC)C1CCCCC1=O (stereo not given)
inactive: [1] -10.8% | [2] 2.65% | [3] -33.4% | [4] -3.4% | [5] -10.8% | [6] -20.5%

COC(=O)Nc1c2ccccc2c(NC(=O)OC)c2ccccc12
inactive: [1] -7.15% | [2] 13% | [3] 19.7% | [4] -88.8% | [5] 23.1% | [6] 0.75%

CNc1ncnc2[nH]ncc12
inactive: [1] 18.4% | [2] -0.85% | [3] 6.25% | [4] -18.2% | [5] -7.05% | [6] 1.35%

COc1ccc(-c2nc(N)nc3c2CN(CCC(=O)O)C3=O)cc1
inactive: [1] 0.9% | [2] -18.2% | [3] 12% | [4] -8.6% | [5] 7.45% | [6] 3.9%

COc1ccc(OC)c(C(N)=O)c1
inactive: [1] -0.1% | [2] 13.8% | [3] -1.25% | [4] 0.95% | [5] 0.85% | [6] -2.5%

CCCCN(CC)NC(=S)Nc1ccccc1
inactive: [1] -9.25% | [2] 9.7% | [3] -3.3% | [4] -18.4% | [5] 17.9% | [6] 5.6%

CC(C)C(C)(C(N)=O)C(C)C
inactive: [1] 14.3% | [2] 17.4% | [3] 10.2% | [4] 17.9% | [5] -1.25% | [6] -1.4%

CNC(=S)SCc1ccc(Cl)cc1
inactive: [1] -10.6% | [2] -12.5% | [3] 11.4% | [4] -36.6% | [5] 40.8% | [6] 2.7%

COc1ccc(Cc2cc3c(cc2OCC(=O)Nc2ccccn2)OCO3)cc1
inactive: [1] 22.2% | [2] -1.95% | [3] 6.25% | [4] 19.3% | [5] -3% | [6] 8.1%

Cc1ccccc1SC(c1ccccc1)(c1ccccc1)c1ccccc1
inactive: [1] -11.2% | [2] -25.3% | [3] -0.2% | [4] -6.55% | [5] -6.1% | [6] -37.8%

CSCCC(NC(=O)OCc1ccccc1)P(=O)(O)c1ccccc1 (stereo not given)
inactive: [1] -56% | [2] -41.1% | [3] -34% | [4] 13.2% | [5] 14.8% | [6] -11%

CC(C)c1ccc(C(O)C2CC2)cc1 (stereo not given)
inactive: [1] -14.3% | [2] -40.8% | [3] -15.2% | [4] 3.05% | [5] -19.6% | [6] -11.6%
